Results on 103 compounds are retold here after PubChem BioAssay AID1006 (Sanford-Burnham Center for Chemical Genomics, 2008).

Screen size: about 200,000 compounds; about 3,000 (1.5%) were called active.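 The calls were made as follows: active = inhibition above about 50% when tested at 10 µM (limit read from the data); inactive = the rest.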 Only a selection was taken, and actives are over-represented in it overall.

The target of the assay is Luciferin 4-monooxygenase (Photinus pyralis) (UniProt P08659). The assay can be described thus: inhibition of purified FLuc reporter enzyme – biochemical, luminescence, ATPLite, artefact control for luciferase-based inhibitor screens, primary screen (AID 1006). The settings on record: ATPLite firefly luciferase biochemical luminescence, 10 min; at 10 µM; stronger effect = higher value.
Chain of Luciferin 4-monooxygenase (Photinus pyralis) (P08659 whole entry, looked up): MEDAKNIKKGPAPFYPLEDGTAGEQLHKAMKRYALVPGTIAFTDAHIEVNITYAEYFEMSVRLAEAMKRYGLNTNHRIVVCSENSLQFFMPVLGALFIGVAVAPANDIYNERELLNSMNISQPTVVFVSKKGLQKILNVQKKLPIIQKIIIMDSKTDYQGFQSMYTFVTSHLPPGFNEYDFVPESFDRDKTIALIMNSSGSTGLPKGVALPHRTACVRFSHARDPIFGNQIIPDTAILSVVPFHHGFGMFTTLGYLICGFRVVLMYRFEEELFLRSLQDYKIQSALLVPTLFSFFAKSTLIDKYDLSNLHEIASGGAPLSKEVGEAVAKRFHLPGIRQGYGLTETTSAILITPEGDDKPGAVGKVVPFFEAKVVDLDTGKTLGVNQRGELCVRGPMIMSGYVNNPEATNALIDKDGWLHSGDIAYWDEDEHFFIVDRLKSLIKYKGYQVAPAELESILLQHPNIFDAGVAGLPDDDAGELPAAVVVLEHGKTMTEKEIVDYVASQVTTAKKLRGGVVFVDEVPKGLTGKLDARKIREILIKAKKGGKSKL
Take `COc1ccc(NC(=O)C2CCCN(S(=O)(=O)c3cccc4cccnc34)C2)cc1` (stereo not drawn): the inhibition is -0.5% (inactive).

Take `O=[N+]([O-])c1ccc2c(c1)C(N1CCOCC1)/C(=C/C1(O)CCCCC1)O2` (stereo not drawn): the inhibition was 0.2% (inactive).

For `Cc1nn(Cc2ccc(Cl)cc2)c(Cl)c1/C=N/NC(=O)c1cccnc1`, the inhibition is -5.5% (inactive). `COc1ccc(N2C(=O)/C(=C\c3ccco3)N=C2SCC(N)=O)cc1Cl`: the inhibition was -5.8% (inactive). Turning to `Cc1ccc(-c2cc(C(=O)N/N=C/C=C/c3ccco3)c3ccccc3n2)cc1C`, the inhibition is 73.1% (active). With `Cc1cccc(C)c1NC(=O)C1(C)c2cccc[n+]2CC(=O)N1Cc1cccs1` (stereo not drawn) the figure was 0.5% (inactive). With `Cc1ccc(-c2nc(-c3cccnc3)sc2CC(=O)Nc2ccc(C)c(Cl)c2)cc1` the figure was -1.9% (inactive); with `Cc1cc(C(=O)N/N=C/c2ccccc2[N+](=O)[O-])c(C)o1`, 32.2% (inactive); with `CC(C)n1c(-c2ccncc2)n[nH]c1=S`, -5.7% (inactive). `C[C@@H]1CC[C@]2(O[C@@H](CCO)C[C@H](O)[C@H]2O)O1`: the inhibition is -2.6% (inactive). With `CCCCCC(=O)Nc1ccc2oc(-c3ccncc3)nc2c1` the figure was -5.7% (inactive); with `O=C(CSC(=S)N1CCOCC1)c1ccccc1`, 72.6% (active); with `Cc1ccc(S(=O)(=O)N(CC(=O)Nc2cccc([N+](=O)[O-])c2)Cc2ccc(Cl)cc2)cc1`, -6.1% (inactive).

On to `O=C(COC(=O)c1n[nH]c2ccccc12)NCc1ccccc1`, for which the inhibition is -1.4% (inactive). With `CCNC(=S)N1CCN(c2ncccn2)CC1` the figure was -2.5% (inactive); with `CC(C)N(Cc1nc(-c2ccc3c(c2)OCO3)no1)CC1CCC(=O)N1` (stereo not drawn), -8.8% (inactive). Take `Cc1ccc(SCCC(=O)NC(C(C)C)C(C)C)cc1`: the inhibition was -8.1% (inactive).

Regarding `CCc1ccc2oc(-c3ccc(N)cc3)nc2c1`, the inhibition was 80.7% (active).

`CC(C)c1ccc(-c2nn[nH]n2)cc1`: the inhibition was 56.6% (active).

Take `CCn1c(/C=C/c2ccc([N+](=O)[O-])o2)nc2ccccc2c1=O`: the inhibition was -6.1% (inactive). With `O=C(Nc1nc2ccccc2s1)c1ccc2c(c1)OCO2` the figure was 83.9% (active); with `Cc1cc(C(=O)COC(=O)CCCN2C(=O)c3ccccc3C2=O)c(C)n1C`, 8.4% (inactive); with `Oc1ccc(-c2[nH]ncc2-c2nc3ccccc3s2)c(O)c1`, -7.2% (inactive). The result for `CC(=O)c1cc(-c2ccccc2)n(CCC(=O)NC2CCCCCC2)c1C` reads -5.1% (inactive); that for `O=C1CC(c2c(F)cccc2Cl)C(n2cncn2)C(O)=C1C1NCCc2ccccc21` (stereo not drawn), -4.6% (inactive); that for `CC(=O)c1sc(NC(=O)c2cccc3ccccc23)nc1C`, -4.9% (inactive). With `CCc1ccc(N2CC(O)=C(c3nc4ccccc4c(=O)[nH]3)C2=N)cc1` the figure was 1.7% (inactive). For `COc1ccc(OC)c(S(=O)(=O)Nc2cccc(-c3ccc4nncn4n3)c2)c1`, the inhibition was -2.6% (inactive). The result for `CCOc1ccc(/C=N/Nc2nncc(-c3ccccc3)n2)cc1OC` reads 9.9% (inactive); that for `COc1cc(NC(=O)COc2ccccc2Cl)ccc1NC(=O)C(C)C`, -2.5% (inactive); that for `COc1ccc(NC(=O)c2ccc(OC)cc2)cc1`, 63.1% (active).

Take `CCCOC(=O)c1[nH]c2c(c1C)C(=O)CC(c1cc(OC)c(OC)c(OC)c1)C2` (stereo not drawn): the inhibition was -2.3% (inactive). Regarding `CN1C(=O)/C(=C\c2cc(Br)cs2)c2ccccc21`, the inhibition was 32.4% (inactive). The result for `O=C(Nc1cccnc1)c1cccc(S(=O)(=O)N2CCCC2)c1` reads -1.1% (inactive); that for `CCOc1ccc2nc(C(=O)N3CCCC(C)C3)sc2c1` (stereo not drawn), 56% (active). The result for `Cc1ccccc1N1C(=O)C(Oc2ccc(Cl)cc2)C1CNCC1CCCO1` (stereo not drawn) reads -3.1% (inactive). The result for `O=C(O)Cc1sc(-c2ccccc2)nc1-c1cccs1` reads 6.8% (inactive). Turning to `O=C(CC(=O)N/N=C\c1cccc(Cl)c1Cl)NCc1ccccc1`, the inhibition was -7.3% (inactive). For the compound `CCCCN(CC)CCCNC(=O)c1ccc(CSc2nc3ccncc3[nH]2)cc1`, the inhibition was 37.9% (inactive). The result for `c1ccc2[nH]c(-c3nc4ccccc4[nH]3)nc2c1` reads 58.7% (active). The result for `Cc1ccc(OCCCC(=O)NC(C)c2ccccc2)c(C)c1` (stereo not drawn) reads -1% (inactive); that for `Cc1ccc(N(C(=O)c2ccc(CN3CCOCC3)o2)C(C(=O)NCCC(C)C)c2cccs2)c(C)c1` (stereo not drawn), -4.1% (inactive).

For `Cc1ccccc1-n1nc(C)c2c1N=C1C(Cl)=CC(Cl)=CN1C2c1ccc(C(=O)O)cc1` (stereo not drawn), the inhibition is -0.1% (inactive). The result for `NC(=O)Cc1nc2scc(-c3ccc(Cl)cc3)c2c(=O)[nH]1` reads -1.4% (inactive); that for `Cc1cc(C)n2nc(C(=O)N(C)C(c3ccccc3)c3ccccc3)nc2n1`, -7% (inactive); that for `CC(C)N1C(=O)N(c2ccccc2)C(C)(O)CC1(C)C` (stereo not drawn), -5.4% (inactive). The result for `CN(C(=O)c1ccccn1)c1nnc(-c2ccccn2)s1` reads 55.5% (active). As for `COc1ccccc1CN(C)C(=O)C1(c2ccc(Cl)cc2)CC1`, the inhibition is -4.2% (inactive).

Consider `O=C(COC(=O)C1CCCCC1)Nc1ccc([N+](=O)[O-])cc1`, for which the inhibition was 2.8% (inactive).

Consider `Clc1cccc(N=C2NN=C(c3ccc4c(c3)OCCO4)CS2)c1`, for which the inhibition is 51.5% (active).

As for `CC(NC(=S)NC1CCCCC1)C(c1ccccc1)N1CCOCC1` (stereo not drawn), the inhibition is -6% (inactive). With `OC(CNCc1ccc(Cl)c(Cl)c1)c1ccccc1` (stereo not drawn), the inhibition was -8.3% (inactive). With `Fc1cccc(Cc2noc(CN3CCN(c4cnccn4)CC3)n2)c1` the figure was -8.2% (inactive). With `CCCCn1c(=O)c(C(C)=O)c(O)c2ccccc21` the figure was -1.3% (inactive); with `CC(=O)c1sc(NC(=O)c2ccc(C)cc2)nc1C`, 68.8% (active). For the compound `CN(C)/C=C(/C(=O)c1ccccc1)S(=O)(=O)c1ccc(Cl)cc1`, the inhibition is -5.6% (inactive). For the compound `COc1ccc(C(=O)Nc2ccc3c(c2)OCO3)cc1OC`, the inhibition is 28.8% (inactive). Take `O=C1c2cccnc2C(=O)N1Cc1cccs1`: the inhibition was -1.3% (inactive). Regarding `CSCc1ccc(C(=O)Nc2cc(C)cc(C)c2)cc1`, the inhibition was 77.9% (active). The result for `CCS(=O)(=O)c1ccc(C(=O)NC)c(Cl)c1Cl` reads -3.5% (inactive); that for `CS(=O)(=O)c1ccc2c(c1)SC1=NC(=O)/C(=C/c3ccco3)C(=N)N12`, 13.2% (inactive).

As to `c1ccc(-n2ncc3c(N4CCCC4)ncnc32)cc1`, the inhibition was 73.9% (active). The result for `Cn1c(=O)n(Cc2ccco2)c(=N)c2c3c(sc21)CCCC3` reads -0.5% (inactive); that for `CC(NC(=O)Nc1ccc2c(c1)OCO2)c1ccncc1` (stereo not drawn), -4.9% (inactive); that for `CCOc1ncccc1C(=O)N(CC)CC(=O)Nc1ccc(NC(C)=O)cc1`, -8.7% (inactive). As to `Cc1cc(C)nc(SCC(=O)N(C)C)n1`, the inhibition was -4.6% (inactive).

Consider `N#C/C(=C(\O)C(F)(F)F)c1nnc2n1CCCCC2`, for which the inhibition was -6.2% (inactive).

For `CCOc1ccc(NC(=O)c2cc(C)nc3ccccc23)cc1`, the inhibition was -2.9% (inactive). The result for `COc1ccc(-c2noc(-c3cccc(OC)c3OC)n2)cc1OC` reads 48.7% (inactive); that for `Cc1cc(OC(=O)c2ccccc2Cl)ccc1N1C(=O)CCC1=O`, 69% (active); that for `COc1ccc(OC)c(/C=C/C(=O)OCC(=O)Nc2ccc3c(c2)OCCO3)c1`, 0.6% (inactive). With `Cc1ccc(-c2noc(CCC(N)=O)n2)cc1` the figure was 0.2% (inactive).

Regarding `Cc1ccc(C)c(NC(=S)NCC(c2cccnc2)N2CCOCC2)c1` (stereo not drawn), the inhibition is -5.6% (inactive). With `COc1cccc(C(=O)Nc2cc3c(cc2Br)OCCCO3)c1` the figure was 64.3% (active); with `CCc1ccccc1N1C(=O)C2C3CC(=O)C(c4ccccc43)C2C1=O` (stereo not drawn), -5.1% (inactive). The result for `CCOc1ccc(-c2n[nH]c(C)c2-c2ccccn2)c(O)c1` reads -3.7% (inactive). Consider `CCNS(=O)(=O)c1ccc(NC(=O)c2cncc(Br)c2)cc1`, for which the inhibition was -4.2% (inactive). Take `CCN(CC)c1ccc(C(=O)N/N=C/c2ccc(N3CCOCC3)cc2)cc1`: the inhibition was -7% (inactive). On to `Cn1c(=NC(=O)c2cnccn2)sc2ccccc21`, for which the inhibition is 75.5% (active). With `COc1ccc(C(=O)NNC(=O)c2cc(C)[nH]n2)cc1`, the inhibition was -3.5% (inactive).

Take `O=C(O)c1ccc2c(c1)C(=O)N(c1ccc(/C=C/C(=O)c3ccccc3)cc1)C2=O`: the inhibition is -0.5% (inactive). With `CCCOC(=O)C1=C(C)NC2=C(C(=O)C(C(=O)OC)C(C)C2)C1c1ccc(N(C)C)cc1` (stereo not drawn) the figure was 0.8% (inactive); with `O=C(O)c1ccc(N/N=C/c2cn(-c3ccccc3)nc2-c2cccs2)cc1`, 92.2% (active); with `CC(C)(C)C1C/C(=C/c2ccco2)C(=O)/C(=C/c2ccco2)C1` (stereo not drawn), -5.4% (inactive). The result for `OCCNc1nc2ccccc2[nH]1` reads -5.9% (inactive); that for `COc1ccc(-c2nc(-c3ccccc3)no2)c(OC)c1`, 85.4% (active); that for `COc1ccccc1C(=O)Nn1c(-c2cccs2)nc2ccccc2c1=O`, -0.5% (inactive). `CCOc1ccc(C(=O)Nc2cccc(-c3ccc4nncn4n3)c2)cc1`: the inhibition is 37.7% (inactive). On to `Cc1ccc(NC(=O)c2cccs2)cc1S(=O)(=O)N(C)C`, for which the inhibition was 15.2% (inactive). For the compound `CCc1ccccc1NC(=O)CN(c1ccc(OC)cc1OC)S(=O)(=O)c1ccccc1[N+](=O)[O-]`, the inhibition was -10.9% (inactive). `COc1ccc(NC(=O)Nc2cccc3cccnc23)cc1`: the inhibition is 65.4% (active).

As for `COc1ccccc1N=Cc1c(O)c2ccccc2oc1=O`, the inhibition was 95.4% (active). The result for `CC(C)(C)Cc1nnc(NC(=O)c2cc(-c3ccccc3)nc3ccccc23)s1` reads -4.3% (inactive). With `O=C(Oc1cccc(NC2=NS(=O)(=O)c3ccccc32)c1)c1ccncc1` the figure was -2.8% (inactive); with `CC(=C/c1ccccc1)/C=N/NC(=O)c1cc(C)oc1C`, 78.3% (active). The result for `Cc1cc(F)ccc1S(=O)(=O)N1CCCOC1CNC(=O)C(=O)NCCC1=CCCCC1` (stereo not drawn) reads -3.9% (inactive). Consider `COc1ccccc1C(=O)NNC(=O)c1ccc(NC(=O)c2ccccc2)cc1`, for which the inhibition is -1.7% (inactive). The result for `Cc1cccc2cc3c(N)c(C(=O)N4CCCc5ccccc54)sc3nc12` reads -1.8% (inactive); that for `COc1cccc(/C(C)=N/Nc2ncc(Cl)cc2Cl)c1`, 4.4% (inactive); that for `Cc1nn(C)cc1/C=N/NC(=O)c1sc2ccccc2c1Cl`, 11.2% (inactive). With `O=C(Nc1cccc(S(=O)(=O)Nc2ccc(Cl)cc2)c1)c1ccc2c(c1)OCCO2` the figure was -5.3% (inactive); with `CC(C)CC(=O)N/C(N)=N/c1nc2ccccc2s1`, 63.5% (active).

With `COc1cc(OC)cc(-c2nc(=S)n3ccsc3n2)c1`, the inhibition is -2.1% (inactive).

Usually inhibition stands for the change of the read-out against control, counted positive when it falls.
